According to PubChem BioAssay (Tox21):
Records with an inconclusive call do not appear. Calls of active or inactive are those of the source. Calls follow the shape of the dose curve; as a rule, active = well fitted curve in the direction sought with a large enough effect in the repeat runs; inconclusive = weak or mixed curves; inactive = no such curve, though single readings can be large; an effect the other way counts as inactive or inconclusive.

Tests used:
[1] = A CellTox Green Cytotoxicity Assay to monitor cytotoxicity in HepG2 cells - 24 hour (AID 1224878); also: nearly all actives have a fitted effect of over 45% in size
Outline: (§1)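 Read-out is fluorescence of a cyanine dye excluded from live cells that stains DNA of dead HepG2 cells, with signal proportional to cytotoxicity. Plates were read at 0, 8, 16, 24, 32 and 40 h after compound addition.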

[2] = A CellTox Green Cytotoxicity Assay to monitor cytotoxicity in HepG2 cells - 40 hour (AID 1224879); also: nearly all actives have a fitted effect of over 40% in size
Outline: as §1

[3] = qHTS RealTime-Glo MT Cell Viability Assay in HEK293 cells - 0 hour (AID 1224880); also: top concentration of the series differs between compounds; nearly all actives have a fitted effect of over 45% in size
Outline: (§2)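 Cells were seeded together with NanoLuc luciferase and a prosubstrate that viable cells reduce to a luciferase substrate. After a 5 h incubation at 37 C/5% CO2, compounds were added and luminescence was measured repeatedly during 40 h of treatment.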

[4] = A CellTox Green Cytotoxicity Assay to monitor cytotoxicity in HEK293 cells - 32 hour (AID 1224881); also: nearly all actives have a fitted effect of over 40% in size
Outline: (§3)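 Nonlytic real-time cytotoxicity: HEK293 + CellTox Green reagent plated, 5 h preincubation, pintool compound addition (23 nL in DMSO), 37 C for 40 h, fluorescence measured at successive time points.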

[5] = A CellTox Green Cytotoxicity Assay to monitor cytotoxicity in HepG2 cells - 0 hour (AID 1224882); also: nearly all actives have a fitted effect of over 35% in size
Outline: as §1

[6] = A CellTox Green Cytotoxicity Assay to monitor cytotoxicity in HepG2 cells - 32 hour (AID 1224883); also: nearly all actives have a fitted effect of over 50% in size
Outline: as §1

[7] = A CellTox Green Cytotoxicity Assay to monitor cytotoxicity in HEK293 cells - 8 hour (AID 1224884); also: nearly all actives have a fitted effect of over 35% in size
Outline: as §3

[8] = qHTS RealTime-Glo MT Cell Viability Assay in HepG2 cells - 16 hour (AID 1224885); also: nearly all actives have a fitted effect of over 50% in size
Outline: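 HepG2 suspension premixed with RealTime-Glo reagents is plated at 600 cells per well and left 5 h at 37 C/5% CO2. Compounds in DMSO then go in, and bioluminescence reflecting viable cell number is recorded over 40 h.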

[9] = qHTS RealTime-Glo MT Cell Viability Assay in HEK293 cells - 24 hour (AID 1224886); also: top concentration of the series differs between compounds; nearly all actives have a fitted effect of over 50% in size
Outline: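 Reads taken at 0, 8, 16, 24, 32 and 40 h from the same wells. HEK293 cells (600/well) carried RealTime-Glo reagents from seeding, with compound added after a 5 h settle at 37 C.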

[10] = qHTS RealTime-Glo MT Cell Viability Assay in HEK293 cells - 8 hour (AID 1224887); also: top concentration of the series differs between compounds; nearly all actives have a fitted effect of over 50% in size
Outline: as §2
% is scaled to controls: 0 for no effect and ±100 for the full control effect.

C=CCN1CCc2nc(N)sc2CC1
inactive: Potency [1] | Potency [2] | Potency [3] | Potency [4] | Potency [5] | Potency [6] | Potency [7] | outcome [8] | outcome [9] | outcome [10]

COc1cc(NS(=O)(=O)c2ccc(N)cc2)ncn1
inactive: Potency [1] | Potency [2] | Potency [3] | Potency [4] | Potency [5] | Potency [6] | Potency [7] | outcome [8] | outcome [9] | outcome [10]

CCCCCCCCCCCCCCCC/C=C/C1CC(=O)OC1=O (stereo not given)
inactive: Potency [1] | Potency [2] | Potency [3] | Potency [4] | Potency [5] | Potency [6] | Potency [7] | outcome [8] | outcome [9] | outcome [10]

CCOc1ccccc1OCCN[C@H](C)Cc1ccc(OC)c(S(N)(=O)=O)c1
inactive: Potency [1] | Potency [2] | Potency [3] | Potency [4] | Potency [5] | Potency [6] | Potency [7] | outcome [8] | outcome [9] | outcome [10]

CCCCN(CCCC)CCCCCCN(CCCC)CCCC
inactive: Potency [1] | Potency [2] | Potency [3] | Potency [4] | Potency [5] | Potency [6] | Potency [7] | outcome [8] | outcome [9] | outcome [10]

C[C@@H]1NC(=O)[C@@H](N)CNC(=O)[C@H](C2CCNC(N)=N2)NC(=O)/C(=C/NC(N)=O)NC(=O)[C@H](CNC(=O)C[C@@H](N)CCCN)NC1=O (stereo not given in full)
inactive: cytotoxicity [1] -1.91% [at 0.29 µM] | cytotoxicity increase [2] -3.78% [at 0.29 µM] | activity change, negative = cytotoxicity [3] -3.01% [at 0.29 µM] | cytotoxicity increase [4] 19.4% [at 0.29 µM] | cytotoxicity [5] -4.92% [at 0.29 µM] | cytotoxicity increase [6] -3.17% [at 0.29 µM] | cytotoxicity increase [7] 6.36% [at 0.29 µM] | activity change, negative = cytotoxic [8] 5.82% [at 0.29 µM] | activity change, negative = cytotoxicity [9] 0.653% [at 0.29 µM] | activity change, negative = cytotoxicity [10] 0.186% [at 0.29 µM]

O=C(O)/C=C(\CC(=O)O)C(=O)O
inactive: Potency [1] | Potency [2] | Potency [3] | Potency [4] | Potency [5] | Potency [6] | Potency [7] | outcome [8] | outcome [9] | outcome [10]

CC(=O)/C=C/C=C1/C2CCC(C2)C1(C)C (stereo not given)
inactive: Potency [1] | Potency [2] | Potency [3] | Potency [4] | Potency [5] | Potency [6] | Potency [7] | outcome [8] | outcome [9] | outcome [10]

O=P(O)(O)C(O)(Cc1cccnc1)P(=O)(O)O
inactive: Potency [1] | Potency [2] | Potency [3] | Potency [4] | Potency [5] | Potency [6] | Potency [7] | outcome [8] | outcome [9] | outcome [10]

O=C(c1ccccc1)c1cccc(O)c1
inactive: Potency [1] | Potency [2] | Potency [3] | Potency [4] | Potency [5] | Potency [6] | Potency [7] | outcome [8] | outcome [9] | outcome [10]

CCCCCC(=O)CC
inactive: Potency [1] | Potency [2] | Potency [3] | Potency [4] | Potency [5] | Potency [6] | Potency [7] | outcome [8] | outcome [9] | outcome [10]

CC(C)C(=O)Nc1cccc(C2CN3CCSC3=N2)c1 (stereo not given)
inactive: Potency [1] | Potency [2] | Potency [3] | Potency [4] | Potency [5] | Potency [6] | Potency [7] | outcome [8] | outcome [9] | outcome [10]

CC(C)C(C)C
inactive: Potency [1] | Potency [2] | Potency [3] | Potency [4] | Potency [5] | Potency [6] | Potency [7] | outcome [8] | outcome [9] | outcome [10]

COC(=O)c1ccccc1Cl
inactive: Potency [1] | Potency [2] | Potency [3] | Potency [4] | Potency [5] | Potency [6] | Potency [7] | outcome [8] | outcome [9] | outcome [10]

CN(C)CCc1c[nH]c2ccc(CS(=O)(=O)N3CCCC3)cc12
inactive: Potency [1] | Potency [2] | Potency [3] | Potency [4] | Potency [5] | Potency [6] | Potency [7] | outcome [8] | outcome [9] | outcome [10]

O=S(=O)(O)CC(O)CCl (stereo not given)
inactive: Potency [1] | Potency [2] | Potency [3] | Potency [4] | Potency [5] | Potency [6] | Potency [7] | outcome [8] | outcome [9] | outcome [10]

CC/C=C/CCCCCCCCCCOC(C)=O
inactive: Potency [1] | Potency [2] | Potency [3] | Potency [4] | Potency [5] | Potency [6] | Potency [7] | outcome [8] | outcome [9] | outcome [10]

C=CC(C)(CCC=C(C)C)OC(=O)C(C)C (stereo not given)
inactive: Potency [1] | Potency [2] | Potency [3] | Potency [4] | Potency [5] | Potency [6] | Potency [7] | outcome [8] | outcome [9] | outcome [10]

O=CN1CCCCC1
inactive: Potency [1] | Potency [2] | Potency [3] | Potency [4] | Potency [5] | Potency [6] | Potency [7] | outcome [8] | outcome [9] | outcome [10]

CCC(C)c1nccnc1OC (stereo not given)
inactive: Potency [1] | Potency [2] | Potency [3] | Potency [4] | Potency [5] | Potency [6] | Potency [7] | outcome [8] | outcome [9] | outcome [10]

CNC(C)=O
inactive: Potency [1] | Potency [2] | Potency [3] | Potency [4] | Potency [5] | Potency [6] | Potency [7] | outcome [8] | outcome [9] | outcome [10]

NNC(=O)CCCCC(=O)NN
inactive: Potency [1] | Potency [2] | Potency [3] | Potency [4] | Potency [5] | Potency [6] | Potency [7] | outcome [8] | outcome [9] | outcome [10]

CCO/C=C1\N=C(c2ccccc2)OC1=O
inactive: Potency [1] | Potency [2] | Potency [3] | Potency [4] | Potency [5] | Potency [6] | Potency [7] | outcome [8] | outcome [9] | outcome [10]

Nc1nc(Cl)cc(Cl)n1
inactive: Potency [1] | Potency [2] | Potency [3] | Potency [4] | Potency [5] | Potency [6] | Potency [7] | outcome [8] | outcome [9] | outcome [10]
